Laboratory results published in the supplement of paper PMC13380429.

Test system: Vero E6 infected with SARS-CoV-2
Experiment: inhibition of SARS-CoV-2 cytopathic effect; higher = more antiviral protection, active = above 15
Conditions: 48 h

Measured: inhibition of SARS-CoV-2 cytopathic effect

CCCCCNCC(N)=O [milacemide]
inactive: 1 nM 1.56% | 8.33 nM -1.78% | 100 nM 2.01% | 833.33 nM 2.58% | 10000 nM -0.4%

CCn1c2ccccc2c2cc(CNCc3ccccc3OC)ccc21
inactive: 1 nM 3.14% | 8.33 nM 2.16% | 100 nM 0.25% | 833.33 nM -1.14% | 10000 nM -6.1%

Cc1cc(I)ccc1Nc1c(C(=O)NOCC2CC2)cc(F)c(F)c1F
inactive: 1 nM 0.41% | 8.33 nM 5.24% | 100 nM 7.71% | 833.33 nM -0.67% | 10000 nM -4.88%

COc1cc2c(cc1OC)-c1c(C)c3ccc(OC)c(OC)c3c[n+]1CC2 [dehydrocorydaline]
inactive: 1 nM -0.53% | 8.33 nM 0.34% | 100 nM -1% | 833.33 nM -1.37% | 10000 nM 0.05%

O=C1c2ccccc2C(=O)C1c1ccccc1 [phenindione]
inactive: 1 nM -1.88% | 8.33 nM -1.11% | 100 nM -1.06% | 833.33 nM -1.97% | 10000 nM -3.42%

C[C@H](CS)C(=O)N1CCC[C@H]1C(=O)O [captopril]
inactive: 1 nM -1.79% | 8.33 nM 0.97% | 100 nM -2.39% | 833.33 nM -1.5% | 10000 nM -0.97%

Cc1ccc(C(=O)C(C)CN2CCCCC2)cc1 (stereo not given) [tolperisone]
inactive: 1 nM -0.13% | 8.33 nM -1.26% | 100 nM -0.59% | 833.33 nM -1.06% | 10000 nM 0.32%

CCCOCCn1c(=O)c(N2CCN(CCO)CC2)nc2cnc(-c3ccc(OC)nc3)cc21
inactive: 1 nM 0.37% | 8.33 nM 0.25% | 100 nM -0.91% | 833.33 nM -1.66% | 10000 nM -1.9%
